High-throughput results from PubChem.
Rows were chosen to be rich in hits. Some 4% of all compounds tested hit in one or more screens of this group.
Mtb bLac sens: beta-lactam sensitization of Mtb H37Rv, H37Rv. M. tuberculosis H37Rv growth with meropenem, percent inhibition. AID 434955, 2010. inhibition, % at 25 µM. actives 0.27% (n = 330,000); call rule not given here;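 note: growth measured after seven days incubation then overnight dye step; 0% = bacteria only wells and 100% = bacteria with antibiotic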
UGM FP inh: M. tuberculosis UGM enzyme inhibitors, primary screen, biochemical, fluorescence polarization, single point; UDP-galactopyranose mutase (Mycobacterium tuberculosis (strain ATCC 25618 / H37Rv)), …; purified UGM, fluorescence polarization probe displacement; inhibition, % at 10 µM; actives 0.06% (n = 320,000); in the data active = inhibition above about 10%, passing the limit was not always enough
GDH-TPI counter-1: GDH-TPI coupling enzyme inhibitors, primary screen, artefact control for M. tuberculosis FBA inhibitor project, biochemical, absorbance, full deck; actives 1.2% (n = 360,000); AID 588335, 2011; inhibition, % at 4.8 µM; GDH-TPI coupled enzyme counterscreen, NADH absorbance; in the data active = inhibition above about 30%;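 note: 0% = DMSO wells and 100% = wells lacking the enzyme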
RecA splice inh: Mtb RecA intein splicing inhibitors, primary screen, biochemical, fluorescence, HTS. Protein RecA (Mycobacterium tuberculosis (strain ATCC 25618 / H37Rv)), P9WHJ3. cell-free RecA intein splicing. inhibition, % (test concentration not listed). actives 0.75% (n = 290,000). AID 2221, 2009; in the data active = inhibition above about 30%;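 note: 0% = vehicle wells and 100% = reference inhibitor control wells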
Rv3671c protease: Rv3671c serine protease inhibitors, primary screen, biochemical, fluorescence polarization, M. tuberculosis H37Rv; inhibition, % at 5.96 µM; actives 0.048% (n = 320,000); in the data active = inhibition above about 38%;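 note: extracellular domain of Rv3671c used as enzyme; 0% = enzyme with DMSO and 100% = no enzyme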
FBA Mtb inh: Mtb FBA enzyme inhibitors, primary screen, biochemical, fluorescence, strain H37Rv | actives 2.3% (n = 360,000) | Fructose-bisphosphate aldolase (Mycobacterium tuberculosis (strain ATCC 25618 / H37Rv)), … | purified M. tuberculosis FBA, fluorescence read-out | inhibition, % at 1 µM;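 note: 0% = vehicle and 100% = reference inhibitor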
Target sequence (P9WQA3 whole entry, looked up): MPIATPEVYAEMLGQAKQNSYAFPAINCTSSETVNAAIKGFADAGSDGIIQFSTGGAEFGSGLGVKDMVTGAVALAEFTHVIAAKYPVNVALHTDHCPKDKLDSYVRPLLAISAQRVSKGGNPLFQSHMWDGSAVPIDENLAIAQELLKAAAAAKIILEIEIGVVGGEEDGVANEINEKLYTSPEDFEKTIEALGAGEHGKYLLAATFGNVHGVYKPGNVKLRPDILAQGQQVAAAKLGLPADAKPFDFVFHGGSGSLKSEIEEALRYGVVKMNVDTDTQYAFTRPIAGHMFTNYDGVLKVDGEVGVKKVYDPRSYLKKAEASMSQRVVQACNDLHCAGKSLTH
Mtb FBA confirm: M. tuberculosis aldolase blockers, biochemical, fluorescence, strain H37Rv, confirmation | purified M. tuberculosis FBA, fluorescence read-out | inhibition, % at 1 µM | shares compounds with FBA Mtb inh | actives 78% (n = 5,600);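 note: 0% = vehicle wells and 100% = reference inhibitor wells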
GDH-TPI counter-2: GDH-TPI coupling enzyme inhibitors, artefact control for M. tuberculosis FBA inhibitor project, biochemical, fluorescence, high throughput; GDH-TPI coupled enzyme counterscreen; AID 652141, 2013; inhibition, % at 1 µM; actives 81% (n = 5,600); shares compounds with FBA Mtb inh; in the data active = inhibition above about 10%
GDH-TPI DR: GDH-TPI coupling enzyme inhibitors, dose response, artefact control for M. tuberculosis FBA inhibitor project, biochemical, fluorescence, IC50; shares compounds with FBA Mtb inh; GDH-TPI coupled enzyme assay, artifact counterscreen; IC50, µM; actives 79% (n = 170); AID 652145, 2013; call rule not given here
Numbers without * were called inactive; i = inactive; x = no result shown; + = active, no number. Cut-off read from the data, not from the text of the source, unless noted: active = inhibition above about 27%; inactive = the rest.

SMILES	Mtb bLac sens	UGM FP inh	GDH-TPI counter-1	RecA splice inh	Rv3671c protease	FBA Mtb inh	Mtb FBA confirm	GDH-TPI counter-2	others
CC1=NN(c2ccccc2)C(=O)C1(C)C	-11.2	-0.2	17.9	-0.4	0.4	-1.3	x	x
COc1cc2c(cc1OC)C(C)N(C(=O)c1cc3c(s1)-c1ccccc1OC3)CC2 (centres undefined)	4.2	-0.7	18.8	12.3	-12.7	58.8*	36.7*	32.6*
COc1c(Cl)cccc1-c1cn2ccc(C)cc2n1	8.3	-3.0	0.7	-1.1	5.3	38.2*	36.1*	39.0*
Nc1c(C(=O)NCCN2CCOCC2)c2nc3ccccc3nc2n1Cc1ccco1	-18.2	-0.9	19.4	i	-5.8	85.5*	98.4*	95.5*
N#C/C(=C\c1cccnc1)c1ccccn1	-5.7	-0.2	4.3	0.9	-0.9	37.3*	45.5*	41.4*
O=c1c2cc([N+](=O)[O-])cc([N+](=O)[O-])c2[nH]n1-c1ccccc1	11.8	1.7	12.1	2.6	3.4	-26.8	x	x
CCCCn1c(N)c(N(CCOC)C(=O)c2nn(CC)c(=O)c3ccccc23)c(=O)[nH]c1=O	0.6	2.4	10.1	-0.5	4.5	3.3	x	x
[O-][N+](=Cc1c(Cl)cccc1Cl)CC1(O)CCCCC1	x	x	-1.3	x	x	0.4	x	x
COC(=O)C1=CN(c2ccc(F)cc2)C=C(C(=O)OC)C1c1ccc(O)cc1	-3.0	4.5	9.3	0.7	1.4	70.8*	95.8*	82.3*
CCCc1cc(Nc2c(C)n(C)n(-c3ccccc3)c2=O)n2c(nc3ccccc32)c1C#N	-4.3	-1.3	13.3	-10.3	-2.9	8.4	x	x
O=C(NC(=S)Nc1ccc(CN2CCOCC2)cc1)c1ccc([N+](=O)[O-])cc1	6.7	-2.0	2.1	0.9	2.7	32.8*	4.8	-4.0
O=C(O)c1cc(S(=O)(=O)Nc2ccccc2C(=O)O)ccc1O	-3.6	4.1	6.0	0.9	9.3	28.7*	10.9	-4.8	GDH-TPI DR=>10
CCOC(=O)C1=CCN(S(=O)(=O)c2ccccc2Br)C1c1ccccc1 (centres undefined)	x	x	x	x	x	-0.3	x	x
CN(C)c1nc(OCc2ccccc2)c2ncc(=O)[nH]c2n1	2.7	-0.1	16.9	-15.8	-5.7	31.3*	10.2	-4.4	GDH-TPI DR=4.87*
COc1ccccc1N1C(=O)c2ccccc2NC1c1cc(OC)c(OC)c(OC)c1 (centres undefined)	-4.1	0.1	15.4	-7.5	-7.7	55.0*	96.1*	64.7*
O=C(O)/C=C/C(=O)Nc1ccc(Oc2ccc(NC(=O)/C=C/C(=O)O)cc2)cc1	-3.9	x	x	8.0	5.3	x	x	x
c1ccc2c(c1)c1cccc3ccc4cccc2c4c31	3.8	0.0	20.8	x	3.8	54.9*	74.8*	64.1*
Cc1ccc(C2=NOC3(CC(=O)N(c4ccc(C)cc4)C3=O)C2)cc1 (centres undefined)	-2.2	3.0	27.9	x	8.3	28.6*	42.5*	38.5*
COc1cc(NC(=O)N2CCc3nc(Nc4cc(Cl)cc(Cl)c4)ncc3C2)cc(OC)c1OC	x	x	-9.8	x	x	-3.0	x	x
CC(C)c1nc2oc3c(=O)[nH]cnc3c2c2c1COC(C)(C)C2	11.1	1.0	5.3	2.8	11.8	43.7*	195.6*	181.5*
CC(CCc1ccccc1)NC(=O)CNC(=O)c1ccccc1Br (centres undefined)	1.3	-0.8	-4.1	0.2	2.1	-0.1	x	x
CCOC(=O)c1c(O)cc(C)[nH]c1=O	-1.0	-2.6	10.1	0.0	4.0	0.6	x	x
CCOC(=O)c1c(-c2ccccc2)oc2ccc(OC(C)=O)cc12	86.8	-1.3	10.2	14.2	5.9	43.0*	2.3	-4.4
CC1(C(=O)N(c2ccccc2)C(C(=O)NC2CCCC2)c2ccccn2)CC(=O)N=C2C=CC=CN21 (centres undefined)	-6.7	0.7	13.6	x	-2.1	96.2*	106.8*	80.8*
COC(=O)c1cnn2c(C)c(Cc3cccc(F)c3)c(C)nc12	-8.5	x	8.1	4.0	-1.7	42.5*	7.3	1.1
SMILES	Mtb bLac sens	UGM FP inh	GDH-TPI counter-1	RecA splice inh	Rv3671c protease	FBA Mtb inh	Mtb FBA confirm	GDH-TPI counter-2	others
COC(=O)C1CCN(C(=O)c2cc(-c3ccc(Cl)s3)nc3ccccc23)CC1	26.2	-2.3	15.3	x	-2.1	67.8*	146.8*	139.4*
CCN(CC)S(=O)(=O)c1ccc(NC(=O)COC(=O)CNC(=O)C2CCCCC2)cc1	x	x	-1.4	x	x	-0.4	x	x
CCN(CC(=O)NCc1ccc(Cl)cc1)C(=O)COc1cccc(Cl)c1	-6.2	2.6	0.0	3.7	-7.5	3.5	x	x
CNc1oc(-c2ccco2)nc1C#N	-5.4	-1.5	9.2	-1.7	8.4	67.6*	46.1*	44.6*
C=CCOc1ccc2c3c(c(=O)oc2c1)CCCC3	x	x	5.5	x	x	74.0*	+	+
Cc1c(OCC(=O)NC2CC(C)(C)NC(C)(C)C2)ccc2c1oc(=O)c1ccccc12	8.4	0.3	17.7	-0.6	-5.8	63.2*	49.8*	58.9*
CCOCCNC(=O)c1ccc2c3c(cccc13)CC2	49.9	-1.9	1.2	-1.5	1.1	80.7*	47.3*	36.1*
Cc1nc2cc(NS(=O)(=O)c3ccccc3F)ccc2s1	2.1	-2.2	11.1	-2.0	-5.1	-4.7	x	x
O=C(Cc1ccccc1)Nc1cccc(C(=O)O)c1O	-5.3	1.0	4.8	-1.1	-9.6	75.7*	81.5*	49.2*
CCCn1c(N)c(N(CCOC)C(=O)COC(=O)c2ccccc2NCCO)c(=O)[nH]c1=O	-6.9	5.5	1.0	-4.6	-5.6	90.5*	122.3*	102.5*
O=C(Nc1c(-c2ccccc2)[nH][nH]c1=O)c1ccc(Br)cc1	x	x	x	x	x	1.6	x	x
COc1ccc(/C=C(/NC(=O)c2cccs2)C(=O)Nc2ccc(C)cc2)cc1OC	12.8	-2.0	20.8	0.6	0.4	-0.6	x	x
O=C(NNCc1ccc(O)cc1)c1ccccc1Cl	1.4	-3.1	-3.1	0.7	5.8	1.3	x	x
Cc1ccc2c(c1)N(C(=O)CCC(=O)N1CCC(C(N)=O)CC1)CC(C)O2 (centres undefined)	-8.1	0.8	4.3	0.0	5.3	3.3	x	x
CN1CCN(CCNC(=O)c2ccc3nc(-c4ccc(F)cc4)c(-c4ccc(F)cc4)nc3c2)CC1	0.6	-1.8	6.1	1.4	-12.3	57.8*	18.7	6.3	GDH-TPI DR=3.36*
O=C(CN1C(=O)CCC1=O)Nc1nc(-c2ccccn2)cs1	7.4	2.9	-3.8	0.6	-3.9	0.8	x	x
